From PubChem BioAssay (NCATS)
Results filed as inconclusive are left out. Calls of active or inactive are those of the source. Unless noted, calls come from the whole dose curve; as a rule, active = well fitted curve in the direction sought with a large enough effect; inconclusive = small, poorly fitted or top-dose-only effect, or another doubt; inactive = no such curve, though single readings can be large; an effect the other way counts as inactive or inconclusive.

Assays:
[1] = target: Alpha-galactosidase (Coffea arabica) (UniProt Q42656); test: Counterscreen for Glucocerebrosidase Inhibitors: qHTS Assay for Coffee Bean alpha-Galactosidase at pH 4.5 (AID 957); note: series mostly up to about 77 µM
In short: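 Quantitative HTS of compounds (0.7 nM to 77 uM) against coffee bean alpha-galactosidase at pH 4.5, measuring 4-methylumbelliferone fluorescence released from 80 uM substrate.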

[2] = target: Alpha-galactosidase (Coffea arabica) (UniProt Q42656); test: Counterscreen for Glucocerebrosidase Inhibitors: qHTS Assay for Coffee Bean alpha-Galactosidase at pH 5.9 (AID 998)
In short: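 Enzyme 2 nM + cpd (0.7 nM–77 uM titration) + 4-MU-alpha-Gal 80 uM, pH 5.9 citrate/Tween-20, RT 20 min, NaOH/glycine stop pH 10, fluor 365/440. Normalized to no-enzyme and full-activity controls; Hill-fit AC50.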

[3] = Inducers of the Endoplasmic Reticulum Stress Response (ERSR) in human glioma: Validation (AID 504836)
In short: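 Stably transfected U87-MG glioma cells carrying a GRP78-based luciferase sensor; 16 h compound incubation. Luminescence end-point read 10 min after Bright-Glo addition at room temperature.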

[4] = qHTS for Inhibitors of the Functional Ribonucleoprotein Complex (vRNP) of Lassa (LASV) Arenavirus: LASV Primary Screen - GLuc reporter signal (AID 1347082; calls by dose curve; tested in HEK293 reporter line; note: series mostly up to about 57 µM; nearly all actives have a fitted effect of over 60% in size)
[5] = qHTS for Inhibitors of the Functional Ribonucleoprotein Complex (vRNP) of Lassa (LASV) Arenavirus: Viability assay - alamar blue signal for LASV Primary Screen (AID 1347083; calls by dose curve; tested in HEK293 reporter line; note: series mostly up to about 57 µM; nearly all actives have a fitted effect of over 80% in size)
[6] = qHTS for Inhibitors of the Functional Ribonucleoprotein Complex (vRNP) of Lymphocytic Choriomeningitis Arenaviruses (LCMV): Viability assay - alamar blue signal for LCMV Primary Screen (AID 1347085; calls by dose curve; tested in HEK293 reporter line; note: series mostly up to about 57 µM; nearly all actives have a fitted effect of over 80% in size)
[7] = target: Nucleoprotein (Lymphocytic choriomeningitis virus (strain Armstrong)) (UniProt P09992); test: qHTS for Inhibitors of the Functional Ribonucleoprotein Complex (vRNP) of Lymphocytic Choriomeningitis Arenaviruses (LCMV): LCMV Primary Screen - GLuc reporter signal (AID 1347086; calls by dose curve; note: series mostly up to about 57 µM; nearly all actives have a fitted effect of over 70% in size)
[8] = target: Cytochrome P450 3A4 (Homo sapiens) (UniProt P08684); test: qHTS Assay for Inhibitors and Substrates of Cytochrome P450 3A4 (AID 884); note: series mostly up to about 57 µM; nearly all actives have a fitted effect of over 50% in size
In short: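 Luminescent readout of luciferin produced by CYP3A4 (20 nM) dealkylation of Luciferin-PPXE, 25 uM (its KM). NADPH-driven reaction ran 60 min at RT after 10 min compound preincubation; data scaled to 57 uM ketoconazole as 100% inhibition.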

[9] = target: Ubiquitin carboxyl-terminal hydrolase 1 (Homo sapiens) (UniProt O94782); test: Inhibitors of USP1/UAF1: Pilot qHTS (AID 504865);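 note: rhodamine fluorescence freed from ubiquitin-rhodamine substrate followed over time; top concentration of the series differs between compounds; nearly all actives have a fitted effect of over 35% in size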
In short: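 USP1/UAF1 complex at 1 nM preincubated 15 min at room temperature with compound, then Ub-Rho substrate added at 150 nM final. Fluorescence (480/540 nm) read kinetically in 50 mM HEPES pH 7.8, 0.5 mM EDTA, 1 mM TCEP, 0.1 mg/ml BSA, 0.01% Tween-20.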

[10] = target: DNA dC->dU-editing enzyme APOBEC-3G (Homo sapiens) (UniProt Q9HC16); test: qHTS for inhibitors of Vif-A3G interactions: Validation (AID 588379)
In short: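 Yellow fluorescence (Ex 488, Em 500-530) of Vif-coexpressing HeLa A3G-eYFP cells, scanned by Acumen cytometer, reports blocked A3G degradation. Cells plated at 700/well overnight at 37 deg C before compound addition, then a further overnight compound incubation at 37 deg C.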

Measured: Potency

Chain of Nucleoprotein (Lymphocytic choriomeningitis virus (strain Armstrong)) (P09992 whole entry, looked up): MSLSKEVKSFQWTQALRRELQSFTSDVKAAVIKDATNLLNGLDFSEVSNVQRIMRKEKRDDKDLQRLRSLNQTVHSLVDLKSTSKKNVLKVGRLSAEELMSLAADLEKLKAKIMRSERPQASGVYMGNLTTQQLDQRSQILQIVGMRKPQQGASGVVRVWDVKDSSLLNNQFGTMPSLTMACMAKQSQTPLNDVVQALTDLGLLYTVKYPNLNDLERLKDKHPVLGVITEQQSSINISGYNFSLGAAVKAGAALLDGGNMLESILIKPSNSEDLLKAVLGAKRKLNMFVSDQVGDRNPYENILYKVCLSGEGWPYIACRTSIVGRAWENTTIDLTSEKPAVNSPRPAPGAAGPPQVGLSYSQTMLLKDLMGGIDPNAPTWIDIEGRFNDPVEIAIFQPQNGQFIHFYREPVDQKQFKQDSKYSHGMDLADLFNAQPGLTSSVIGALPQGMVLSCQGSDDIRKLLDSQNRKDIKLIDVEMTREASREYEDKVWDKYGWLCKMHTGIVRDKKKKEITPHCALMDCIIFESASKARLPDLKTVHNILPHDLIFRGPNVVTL
Chain of Alpha-galactosidase (Coffea arabica) (Q42656 whole entry, looked up): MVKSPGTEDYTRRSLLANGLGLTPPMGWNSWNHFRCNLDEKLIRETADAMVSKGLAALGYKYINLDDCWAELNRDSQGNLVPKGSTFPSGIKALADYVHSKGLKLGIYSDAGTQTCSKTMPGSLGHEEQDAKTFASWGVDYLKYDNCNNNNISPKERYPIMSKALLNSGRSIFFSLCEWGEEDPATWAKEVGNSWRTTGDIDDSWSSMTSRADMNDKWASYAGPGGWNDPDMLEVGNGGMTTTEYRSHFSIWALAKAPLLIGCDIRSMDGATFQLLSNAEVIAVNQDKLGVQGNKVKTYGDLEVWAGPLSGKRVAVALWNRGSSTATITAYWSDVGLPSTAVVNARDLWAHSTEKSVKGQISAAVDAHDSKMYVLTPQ
Chain of DNA dC->dU-editing enzyme APOBEC-3G (Homo sapiens) (Q9HC16 whole entry, looked up): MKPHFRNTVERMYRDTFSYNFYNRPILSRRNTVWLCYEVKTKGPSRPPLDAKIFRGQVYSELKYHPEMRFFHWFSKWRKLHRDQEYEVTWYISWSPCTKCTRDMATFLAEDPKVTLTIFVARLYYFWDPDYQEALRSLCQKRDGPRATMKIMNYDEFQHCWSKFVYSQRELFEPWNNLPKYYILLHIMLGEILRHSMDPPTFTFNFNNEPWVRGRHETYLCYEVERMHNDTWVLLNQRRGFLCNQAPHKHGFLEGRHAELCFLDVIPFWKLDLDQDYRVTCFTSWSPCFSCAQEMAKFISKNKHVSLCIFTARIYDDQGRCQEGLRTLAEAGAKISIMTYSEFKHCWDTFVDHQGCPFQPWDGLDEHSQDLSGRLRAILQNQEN
Chain of Cytochrome P450 3A4 (Homo sapiens) (P08684 whole entry, looked up): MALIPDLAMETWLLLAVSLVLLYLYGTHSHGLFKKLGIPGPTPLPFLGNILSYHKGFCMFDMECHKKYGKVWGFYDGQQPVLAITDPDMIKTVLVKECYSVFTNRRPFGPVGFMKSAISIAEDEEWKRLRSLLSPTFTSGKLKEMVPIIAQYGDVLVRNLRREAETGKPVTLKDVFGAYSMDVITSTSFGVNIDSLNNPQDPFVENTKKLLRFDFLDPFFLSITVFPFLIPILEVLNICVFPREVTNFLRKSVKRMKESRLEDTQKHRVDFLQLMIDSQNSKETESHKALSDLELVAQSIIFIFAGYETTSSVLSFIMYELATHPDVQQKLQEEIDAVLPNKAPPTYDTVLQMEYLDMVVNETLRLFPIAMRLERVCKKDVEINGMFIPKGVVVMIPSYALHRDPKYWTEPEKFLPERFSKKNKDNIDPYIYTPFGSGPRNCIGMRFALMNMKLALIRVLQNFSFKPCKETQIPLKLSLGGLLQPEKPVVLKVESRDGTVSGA
Chain of Ubiquitin carboxyl-terminal hydrolase 1 (Homo sapiens) (O94782 whole entry, looked up): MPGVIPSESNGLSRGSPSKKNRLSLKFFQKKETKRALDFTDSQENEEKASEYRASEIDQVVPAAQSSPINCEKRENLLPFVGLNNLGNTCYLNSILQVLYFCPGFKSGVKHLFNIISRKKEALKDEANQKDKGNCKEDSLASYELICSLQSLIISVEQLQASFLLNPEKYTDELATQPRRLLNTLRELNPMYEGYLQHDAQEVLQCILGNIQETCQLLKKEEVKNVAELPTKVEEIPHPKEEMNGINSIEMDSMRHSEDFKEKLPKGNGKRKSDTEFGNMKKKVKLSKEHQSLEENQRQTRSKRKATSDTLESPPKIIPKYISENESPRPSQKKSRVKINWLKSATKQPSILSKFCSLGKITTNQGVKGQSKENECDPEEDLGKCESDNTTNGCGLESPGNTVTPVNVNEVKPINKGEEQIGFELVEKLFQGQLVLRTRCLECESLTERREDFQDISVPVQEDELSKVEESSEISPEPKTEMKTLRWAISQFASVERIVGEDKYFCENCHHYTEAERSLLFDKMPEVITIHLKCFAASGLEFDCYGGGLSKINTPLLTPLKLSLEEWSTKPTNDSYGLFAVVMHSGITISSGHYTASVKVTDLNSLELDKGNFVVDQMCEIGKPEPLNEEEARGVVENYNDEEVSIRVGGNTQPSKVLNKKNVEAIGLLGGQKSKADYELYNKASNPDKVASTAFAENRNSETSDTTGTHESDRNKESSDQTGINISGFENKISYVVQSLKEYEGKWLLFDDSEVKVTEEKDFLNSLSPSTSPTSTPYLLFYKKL

CCN1C(=O)C=CC1=O
inactive: [1] | [2] | [3] | [4] | [5] | [6] | [7]

O=c1c2ccccc2nc2n1CCc1c-2[nH]c2ccccc12
inactive: [1] | [2] | [3] | [4] | [5] | [6] | [7]

C/C=C1/CN2CC[C@]34C(=C(C=O)[C@H]1C[C@@H]23)Nc1ccccc14
inactive: [8] | [9] | [10] | [4] | [5] | [6] | [7]

NCCCCC(=O)O
inactive: [1] | [2] | [3] | [4] | [5] | [6] | [7]
